The source of these data is PubChem BioAssay AID1963576 (National Center for Advancing Translational Sciences (NCATS), 2024).

The whole screen tested about 46,000 compounds, of which about 60 (0.1%) were called active. Not shown: some 3% with an inconclusive outcome. The call rests on the fitted dose curve; in most records, active means well fitted inhibition curve with a large enough effect; inconclusive means small, poorly fitted or top-dose-only effect; inactive means no such curve, though single readings can be large or run the other way. What follows is part of a selection rich in actives, with near analogues and random picks from the rest. Where a call stands in place of a potency, no number is given.
Potency means the concentration at half of the fitted maximal effect.

A short description of the test: Primary qHTS assay for Inhibitors of ovarian cancer metastasis using an organotypic tumor microenvironment (TME) model. Further: nearly all actives have a fitted effect of over 65% in size.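 On potency: count of GFP cancer cells still attached after washing and fixation.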 The note with it: SKOV3ip1-GFP adhesion/invasion on 3D omental model, fluorescence; series mostly up to 45.8 µM. An excerpt: PI: Ernst Lengyel MD., Ph.D. Department of Obstetrics and Gynecology, Section of Gynecologic Oncology University of Chicago Medicine, Chicago, Illinois. The tumor microenvironment (TME) is a key determinant of metastatic efficiency. We performed a quantitative high-throughput screen (qHTS) of diverse medicinal chemistry tractable scaffolds (44,420 compounds) and pharmacologically active small molecules (386 compounds) using a layered organotypic, robust assay representing the ovarian cancer metastatic TME. This 3D model contains primary human mesothelial cells, fibroblasts, and extracellular matrix, to which fluorescently labeled ovarian cancer cells are added. Initially, 100 compounds inhibiting ovarian cancer adhesion/invasion to the 3D model in a dose-dependent manner were identified. Of those, eight compounds were confirmed active in five high-grade serous ovarian cancer cell lines and were further validated in secondary in vitro and in vivo biological assays. […] Specifically, NCGC00117362 and PP-121 inhibited ovarian cancer adhesion, invasion, and proliferation, whereas milciclib inhibited ovarian cancer invasion and proliferation. […] To evaluate the clinical potential of NCGC00117362, structure - activity relationship studies were performed. […] The three compounds identified have promise as therapeutics for prevention and treatment of ovarian cancer metastasis.
PROTOCOL TABLE (as described by Inglese J, Shamu CE and Guy RK. 2007) SEQUENCE No. (e.g., 1, 2, 3, etc.); […] (e.g., Cells, Incubation, Reagent, etc.); VALUE; DESCRIPTION. 1; Cells; 4 uL; primary human omental fibroblast, black, clear bottom, low base, 1536-well Aurora assay plate. 2; Incubation; 48 hr; 37C. 3; Cells; 3 uL; 1,200 SKOV3ip1-GFP cells. 4; Compounds; 23nL; acoustic dispenser. 5; Incubation; 2 hr; room temperature. 6; Incubation; 16 hr; 37C. 7; Wash; 5 uL; 1x PBS. 8; Fixing; 5 uL; 4% paraformaldehyde (PFA). 9; Incubation; 15 min; room temperature 10; Wash, 5 uL; 1x PBS. 11; Detection; Fluorescence, excitation filter 488 nm, emission filter 509 nm. NOTES (numbers refer to Sequence numbers above) 1. For the 1,536-well format, 40 primary human omental fibroblasts and 400 mesothelial cells were seeded with 0.02 µg fibronectin and 0.02 µg collagen type I in 4 µL of growth media (2.3 mm2; Supplementary Fig. S1A). 2. Assay plates were incubated for 48 hours at 37 C. 3. After incubation, 1,200 SKOV3ip1-GFP were seeded in 3 µL of serum-free media (growth media minus FBS) on top of primary human omental cells. 4. Compounds or controls were added to each well immediately after the addition of the cancer cells. Compounds were screened in four doses (0.36-46 µmol/L), and the plates contained the positive control (Tomatine) in eight doses (0.035-75 µmol/L) and DMSO (equal volume controls) 5 - 6. The plates were incubated at room temperature for 2 hours and then at 37 degrees C for 16 hours. 7 - 10. Following incubation, the media were aspirated and each well washed with PBS (5 µL) and then fixed with 4% paraformaldehyde (PFA; 5 µL). After 15 minutes, the PFA solution was aspirated, PBS (5 µL) was added. 11. The number of GFP-labeled cells analyzed using a fluorescent cytometer TTP LabTech Acumen eX3 using 488 nm excitation filter and 509 nm emission filter. Data was normalized to the DMSO treated for negative and Tomatine treated wells for positive control. REFERENCES: Inglese J, Shamu CE and Guy RK, Reporting data from high throughput screening of small molecule libraries, Nature Chemical Biology, 2007, 3(8): 438-441. doi.org/10.1038/nchembio0807-438. Yasgar A, Shinn P, Jadhav A, Auld DS, Michael S, Zheng W, Austin CP, Inglese J and Simeonov A, Compound Management for Quantitative High-Throughput Screening. J. Assoc. Lab. Auto., 2008, 13: 79-89. doi: 10.1016/j.jala.2007.12.004.
`CSc1oc(-c2cccs2)nc1S(=O)(=O)c1ccc(Br)cc1`: the Potency result was “inactive”.

For `COC(=O)c1ccc(OC)c(Cn2c(=O)n(Cc3ccccc3)c(=O)c3c2c2cc(OC)ccc2n3C)c1`, the Potency entry is “inactive”.

Consider `COc1ccc(/C=C/c2nc(C#N)c(NCc3ccc(F)cc3)o2)cc1OC`, for which the Potency result was “inactive”.

For the compound `CC(=O)O[C@]1(C(C)=O)CC[C@@H]2[C@@H]3C[C@H](C)C4=CC(=O)CC[C@]4(C)[C@H]3CC[C@@]21C`, the Potency entry was “inactive”.

On to `COc1ccc(CCNC(=O)c2cnc3sc(N4CCCCCC4)nn3c2=O)cc1OC`, for which the Potency result was “inactive”.

For the compound `Cc1ccc(/C=C(\C#N)C(=O)Nc2cc(C)ccc2C)cc1`, the Potency entry is “inactive”.

In the case of `COC(=O)c1cc(NC(=O)c2sc3ccccc3c2Cl)cc(C(=O)OC)c1`, the Potency entry was “inactive”.

As for `CCC(C(=O)Nc1cccc(Cl)c1C)n1nc(-c2ccc(C)cc2)ccc1=O` (stereo not given), the Potency result was “inactive”.

For the compound `Cc1ccc(C)c(Cn2c(C)c(CNCc3ccc(F)cc3)c(C(=O)O)c2C)c1`, the Potency result is “inactive”.

`COc1cccc(C(=O)NC(=O)Nc2ccc(-c3cc(C(F)(F)F)nn3-c3ccccc3)cc2)c1`: the Potency result was “inactive”.

Regarding `CCCCNC(=O)C1CCCN(c2nnc(C)c3c(C)n(-c4ccc(Cl)cc4)nc23)C1` (stereo not given), the Potency entry is “inactive”.

`CCOc1ccc(NC(=O)c2c(NC(=O)Cc3ccccc3)sc3c2CCCCC3)cc1`: the Potency entry was “inactive”.

Regarding `COc1cc2nc(SCC(=O)Nc3ccccc3F)n3nc(-c4ccccc4)nc3c2cc1OC`, the Potency result is “inactive”.

In the case of `COc1ccc(C(=O)Nc2ccc3nc(N4CCCCC4)cc(C)c3c2)cc1OC`, the Potency result is “inactive”.

As for `COc1ccc(-c2cn3c(C)c(C(=O)Nc4cc(C)cc(C)c4)sc3n2)cc1`, the Potency is 8.91 µM (active).

Regarding `CCCCCn1c(=O)[nH]c2cc(C(=O)Nc3cc(C)cc(C)c3)ccc2c1=O`, the Potency result was “inactive”.

On to `O=[N+]([O-])c1cc(-c2nc(-c3ccccc3)no2)ccc1NCc1ccco1`, for which the Potency entry was “inactive”.

With `CC1=C(c2ccc(F)cc2)S(=O)(=O)N=C1N1CCC(C(=O)NCCc2ccccc2C)CC1`, the Potency entry is “inactive”.

Consider `Cc1ccc(C)c(N2CCN(C(=O)CCc3c(C)nc4c(c3C)c(=O)n(C)c(=O)n4C)CC2)c1`, for which the Potency result is “inactive”.

Consider `Cc1ccc(Nc2nc3ccccc3nc2-n2nc(C)cc2C)c(Cl)c1`, for which the Potency result is “inactive”.

As to `Cc1cccc(NC(=O)C2CCN(S(=O)(=O)c3c(C)noc3/C=C/c3ccco3)CC2)c1`, the Potency result is “inactive”.

Turning to `CCc1ccc(S(=O)(=O)c2nnn3c2nc(N2CCN(CC)CC2)c2sccc23)cc1`, the Potency result was “inactive”.

Consider `CCc1ccccc1NC(=O)CCOc1ccccc1`, for which the Potency result is “inactive”.

Consider `COc1ccc(CNC(=O)CSc2nc3ccccc3nc2Cc2ccccc2)cc1`, for which the Potency result is “inactive”.

As for `CN(CC(=O)Nc1ccccc1F)S(=O)(=O)c1ccc2c(c1)c(=O)n(C)c(=O)n2C`, the Potency result was “inactive”.

Regarding `CN(C(=O)CSc1nnc(NC(=O)Nc2ccccc2)s1)c1ccccc1`, the Potency result is “inactive”.

With `O=C(CCc1ccccc1)NCc1ccc2c(c1)CCN2C(=O)c1ccccc1`, the Potency result was “inactive”.

Regarding `CSc1ccc(CCNC(=O)c2cnn(-c3ccccc3)c2-n2cccc2)cc1`, the Potency entry was “inactive”.

Turning to `CC(C(C)N1CC(=O)NC(=O)C1)N1CC(=O)NC(=O)C1` (stereo not given), the Potency entry is “inactive”.

As for `CCOC(=O)C1CCN(c2ncnc3c2c(-c2ccccc2)cn3-c2cccc(C)c2)CC1`, the Potency entry was “inactive”.

For `CCOC(=O)c1c(NC(=O)c2cc(CC)on2)sc(C(C)=O)c1C`, the Potency result is “inactive”.

As to `COc1ccccc1-c1cc2nc(C)c(CCC(=O)NC3CCCCC3)c(C)n2n1`, the Potency entry is “inactive”.

Regarding `Cc1ccc(C)c(Nc2nnc(-c3ccc(C)c(S(=O)(=O)N4CCCCC4)c3)c3ccccc23)c1`, the Potency entry is “inactive”.

Turning to `O=C(CSCc1cnn(-c2ccccc2)c1-n1cccc1)NCc1ccccc1Br`, the Potency result is “inactive”.

Regarding `COCCCNC(=O)CN1C(=O)CSc2ccc(S(=O)(=O)N3CCOCC3)cc21`, the Potency entry is “inactive”.

For `CCCCOc1ccc(CNC(=O)c2ccc3c(c2)N(C)C(=O)C2CCCCN32)cc1` (stereo not given), the Potency result is “inactive”.

As for `CC=CCC=CCCC(=O)[C@H]1O[C@@H]1C(N)=O`, the Potency entry is “inactive”.

Consider `COc1ccc(-c2cc(C(F)(F)F)n3nc(-c4ccccc4)cc3n2)cc1OC`, for which the Potency result was “inactive”.

For `CCc1ccccc1N1CC(c2nc3ccccc3n2CCCCOc2ccccc2)CC1=O` (stereo not given), the Potency entry is “inactive”.

Consider `Cc1ccc(CNC(=O)CCc2c(C)nn(-c3ccc(N4CCCC4)nn3)c2C)cc1`, for which the Potency result was “inactive”.

In the case of `COc1ccc2c(c1)CCc1c(C(=O)Nc3cc(C)ccc3O)noc1-2`, the Potency entry is “inactive”.

Regarding `Cc1ccc(Cl)cc1NC(=O)NC1COc2ccccc2C1` (stereo not given), the Potency result was “inactive”.

For `O=C(Nc1ccc(-c2nc3cc(NC(=O)c4ccccc4Cl)ccc3o2)cc1)c1ccccc1Cl`, the Potency result is “inactive”.

Regarding `Cc1ccc(CSc2oc(-c3cccs3)nc2S(=O)(=O)c2ccc(C)cc2)cc1`, the Potency entry was “inactive”.

Turning to `Cc1ccc2nc(COc3ccc(NC(=O)COc4ccccc4F)cc3)cc(=O)n2c1`, the Potency entry was “inactive”.
